The structures appear in SMILES notation. Among all 340,000 compounds or so, about 1,000 (0.29%) were called active. Cut-off read from the data, not from the text of the source: inconclusive = inhibition above about 27% without an active follow-up result; inactive = below that. These entries were drawn from the full list. Results with a measured potency or affinity are listed apart.

The term inhibition denotes the relative decrease from the control value, in per cent.

The test can be described thus: NS1A inhibition, H1N1 influenza, cell based functional assay (AID 504329). The following applies: percent inhibition, at 12.5 µM, active compounds read high.
Regarding `CC(C)C[C@H]1COCCS(=O)(=O)N1Cc1cccc(F)c1`, the inhibition was -14.6% (inactive). `Cc1ccc(NC(=O)CC2S/C(=N/c3nccs3)N(C)C2=O)c(C)c1` (stereo unspecified): the inhibition was 2.84% (inactive). Regarding `CCCCNC(=O)NNC(=O)c1ccoc1C`, the inhibition is 0.18% (inactive). Take `Cc1cc2oc(=O)cc(COC(=O)Cn3cnnn3)c2cc1C(C)C`: the inhibition is -1.41% (inactive). Turning to `Cc1nc(SCC(=O)Nc2c(C)n(C)n(-c3ccccc3)c2=O)c2cnn(-c3ccccc3)c2n1`, the inhibition was -4.59% (inactive). For the molecule `CC(C)Nc1nc(NC(C)C)nc(N(C)N)n1`, the inhibition is 14.6% (inactive). With `CCNc1nc(NCC)nc(N(C)n2cnnc2)n1`, the inhibition is -22% (inactive). Regarding `COc1ccccc1C(=O)NNS(=O)(=O)c1ccc(F)cc1`, the inhibition was -5.08% (inactive). In the case of `CCc1ccc(NS(=O)(=O)c2c(C(=O)N3CCOCC3)c(C)n(C)c2C)cc1`, the inhibition was 0.85% (inactive). With `CCOC(=O)C(C)Oc1ccccc1C1NC(=O)NC(C)=C1C(=O)Nc1ccc(C)c(C)c1` (stereo unspecified), the inhibition is -6.31% (inactive).

Consider `[O-][n+]1c2c(nn1-c1ccccc1)/C(=N/O)CCC2`, for which the inhibition was -6.08% (inactive). In the case of `CCOC(=O)Cc1nnc(NC(=O)COc2ccc(F)cc2)s1` it was 6.17% (inactive); in that of `O=C(Nc1nc(-c2ccco2)c(-c2ccco2)s1)c1c(F)cccc1Cl`, -14.8% (inactive). Regarding `CC1(C)OC(=O)C(=NNc2ccccc2[N+](=O)[O-])C(=O)O1`, the inhibition is 3.07% (inactive).

Consider `CC1=CC(=NNS(=O)(=O)c2ccc([N+](=O)[O-])cc2)CC(C)(C)C1`, for which the inhibition is 4.39% (inactive). As to `CC(=O)COc1cc(C)cc2oc(=O)c(C)c(C)c12`, the inhibition is 11.6% (inactive).

Regarding `CCc1ccc2c(c1)C1(NN=C(c3cccc4ccccc34)S1)C(=O)N2` (stereo unspecified), the inhibition was 11.6% (inactive). In the case of `CCc1ccc2c(c1)C1(NN=C(c3ccc(C)cc3)S1)C(=O)N2` (stereo unspecified) it was 22.9% (inactive); in that of `CCOc1ccccc1Nc1cc(C)nc2ccc(C)cc12`, 6.09% (inactive). For the molecule `Cc1ccc(N2CC(NS(=O)(=O)c3cc(F)ccc3F)CC2=O)cc1C` (stereo unspecified), the inhibition is 9.69% (inactive). In the case of `Cc1nc(CNS(=O)(=O)c2ccc(Oc3ccccc3)cc2)cs1` it was -11.2% (inactive). Take `CC(=O)Nc1ccc(S(=O)(=O)NCc2ccc3c(c2)cc(C)n3C)cc1`: the inhibition is 19.1% (inactive). In the case of `Cc1cc2cc(CNS(=O)(=O)c3ccccc3)ccc2n1C`, the inhibition is 17% (inactive). In the case of `Cc1cc(C)c(S(=O)(=O)NCc2ccc3c(c2)cc(C)n3C)c(C)c1` it was 21.8% (inactive); in that of `CCCS(=O)(=O)NCc1ccc2c(c1)cc(C)n2C`, 7.25% (inactive). Regarding `CCS(=O)(=O)NCc1ccc2c(c1)cc(C)n2C`, the inhibition is 10.3% (inactive). Take `O=S(=O)(NCc1ccccc1)c1ccc2ccccc2c1`: the inhibition was -9.3% (inactive). In the case of `Cc1ccc(S(=O)(=O)NCc2csc(C)n2)cc1` it was -0.87% (inactive); in that of `COc1ccccc1C(=O)NCC(=O)OCC(=O)c1ccc2c(c1)-c1ccccc1C2`, 2.5% (inactive). Consider `CSc1ccccc1OCc1cc(C(=O)N2CCN(c3ncccn3)CC2)no1`, for which the inhibition was -3.62% (inactive). For `O=C(c1ccccc1F)N1CCCc2ccccc21`, the inhibition was -3.09% (inactive). For the molecule `CCOC(=O)CN(C(=O)CNC(=O)c1cccs1)C(C(=O)NC1CCCC1)c1ccncc1` (stereo unspecified), the inhibition was -5% (inactive). Turning to `CCC(C(=O)N/N=C/c1cccnc1)c1ccccc1` (stereo unspecified), the inhibition was -5.44% (inactive). With `Cc1cc(C(=O)NC2CCCN(Cc3ccccc3F)C2)n[nH]1` (stereo unspecified), the inhibition was -3.85% (inactive). As to `C=CCNC(=S)Nc1ccccc1-c1nnc2n1CCCCC2`, the inhibition is 9.65% (inactive).

For `COC(=O)c1cc(C(=O)OCC(=O)NC2CCCCCCC2)cc([N+](=O)[O-])c1`, the inhibition is -0.07% (inactive). `Cc1ccc(CNC(=O)COc2ccc(C)nc2[N+](=O)[O-])cc1`: the inhibition is -5.51% (inactive).

On to `CCCCC(=O)Nc1c2c(nn1-c1ccc(C)cc1)CS(=O)(=O)C2`, for which the inhibition was -7.59% (inactive). As for `COC(=O)c1c(C)cc(C)c2c1CC(C)(C)C2=O`, the inhibition was 5.46% (inactive). On to `O=C(Nc1ccccc1)c1ccc(F)c(S(=O)(=O)N2CCOCC2)c1`, for which the inhibition was 5.59% (inactive).

Consider `Cc1ccc(S(=O)(=O)N2CCOCC2)cc1C(=O)Nc1nc(-c2ccccn2)cs1`, for which the inhibition is 7.65% (inactive). Take `O=C(Nc1nccs1)c1ccc(F)c(S(=O)(=O)N2CCOCC2)c1`: the inhibition was -4.84% (inactive). For the molecule `COc1ccc(C(=O)Nc2nc(-c3ccccn3)cs2)cc1S(=O)(=O)N1CCOCC1`, the inhibition was -8.69% (inactive).

Consider `Cc1ccc(C(=O)Nc2ccccn2)cc1S(=O)(=O)N1CCOCC1`, for which the inhibition is -1.96% (inactive). In the case of `Cc1ccc(S(=O)(=O)N2CCOCC2)cc1C(=O)Nc1nc(-c2cccnc2)cs1`, the inhibition is -7.87% (inactive). Consider `CCC(NC(=O)COc1cc2c(c3oc(=O)c(C)c(C)c13)CCC(C)(C)O2)C(=O)O` (stereo unspecified), for which the inhibition was -8.88% (inactive). For `CC(C)CCN1CC(=O)N2Cc3[nH]c4ccccc4c3C[C@H]2C1=O`, the inhibition is 19.7% (inactive). Consider `Cc1c(CNC2CCCC(C)C2C)c(C(=O)O)c(C)n1Cc1ccccc1` (stereo unspecified), for which the inhibition was -12.9% (inactive). `CC(C)NC(=O)NC(=O)COC(=O)c1cc(S(=O)(=O)N2CCCCC2)ccc1N1CCOCC1`: the inhibition is -4.42% (inactive). As to `Cc1ccc(S(=O)(=O)N2CCCC2C(=O)OCc2ccccc2)cc1` (stereo unspecified), the inhibition is 1.42% (inactive). For the molecule `Cc1cc(NC(c2ccc(Cl)cc2)c2ccc3cccnc3c2O)no1` (stereo unspecified), the inhibition is -17.5% (inactive).

Regarding `Cc1ccc2ccc(C(Nc3ccccn3)c3ccccc3)c(O)c2n1` (stereo unspecified), the inhibition was 32.6% (inactive). As for `COc1ccccc1NC(c1cccnc1)c1ccc2cccnc2c1O` (stereo unspecified), the inhibition was 17.3% (inactive). In the case of `COc1ccc(C(Nc2cc(C)ccn2)c2ccc3ccc(C)nc3c2O)cc1` (stereo unspecified) it was 7.32% (inactive); in that of `Oc1ccccc1C(Nc1nccs1)c1ccc2cccnc2c1O` (stereo unspecified), 21.5% (inactive); in that of `Oc1c(C(Nc2cccc(C(F)(F)F)c2)c2cccnc2)ccc2cccnc12` (stereo unspecified), -1.29% (inactive).

As for `Cc1ccnc(NC(c2ccccc2)c2ccc3cccnc3c2O)c1` (stereo unspecified), the inhibition is 7.45% (inactive). With `Cc1ccc2ccc(C(Nc3cccc(C(F)(F)F)c3)c3cccnc3)c(O)c2n1` (stereo unspecified), the inhibition was 11.9% (inactive). The same measure for `CC(C)CNC(=O)COc1cccc(C(=O)NCc2ccccc2)c1`: -16.8% (inactive). Consider `O=C(CN1C(=O)c2cccc3cccc1c23)NCc1cccnc1`, for which the inhibition is -7.77% (inactive). Consider `Cc1cc(S(=O)(=O)Nc2ccc(N3CCOCC3)cc2)ccc1Br`, for which the inhibition was 9.89% (inactive). For the molecule `Cc1ccc(-n2nc3c(=O)n(CCCC(=O)NCc4cccc(F)c4)nc(C)c3c2C)cc1`, the inhibition is 4.12% (inactive). Take `Cc1c2cnn(CC(=O)NCCN3CCOCC3)c(=O)c2c(C)n1Cc1ccccc1`: the inhibition is 7.12% (inactive). On to `Cc1ccc(Nc2nc(N)nc(CSc3nnnn3-c3ccccc3)n2)cc1`, for which the inhibition was -1.1% (inactive). The same measure for `COc1cccc(CN(C)C(=O)c2ccc(NS(=O)(=O)c3ccc4[nH]c(=O)[nH]c4c3)cc2)c1OC`: -3.23% (inactive); for `CC(C(=O)Nc1cccc(S(=O)(=O)N2CCOCC2)c1)N1CCN(C/C=C/c2ccccc2)CC1` (stereo unspecified): -4.15% (inactive); for `CCOC(=O)Cc1csc(NS(=O)(=O)c2ccc(NC(C)=O)cc2)n1`: -2.56% (inactive). In the case of `Cc1cc(C)c(S(=O)(=O)/N=C2\C=C(NS(=O)(=O)c3ccccc3)C(=O)c3ccccc32)c(C)c1` it was 0.45% (inactive); in that of `CCc1ccc(S(=O)(=O)/N=C2\C=C(Nc3cccc(C(=O)O)c3)C(=O)c3ccccc32)cc1`, 24.6% (inactive). For `O=C(O)c1ccc(NC2=C/C(=N/S(=O)(=O)c3ccccc3)c3ccccc3C2=O)cc1`, the inhibition was 15.2% (inactive). As for `Cc1ccc(S(=O)(=O)/N=C2\C=C(Nc3cccc(C(=O)O)c3)C(=O)c3ccccc32)c(C)c1`, the inhibition was 25.4% (inactive). Regarding `O=C(COC(=O)c1c(F)cccc1F)Nc1ccc(N2CCCCC2)cc1`, the inhibition is -4.21% (inactive). Consider `CCOc1ccc(-n2c(SCc3cc(=O)oc4cc(C)c(C(C)C)cc34)nnc2-c2cccnc2)cc1`, for which the inhibition was 2.59% (inactive).

For `COc1ccc(C2CC3(CC(C)(C)NC(SC)=N3)Oc3cc(O)cc(C)c32)cc1` (stereo unspecified), the inhibition was 2.74% (inactive). The same measure for `CCCN1CCC(NC(=O)C2CCCCC2C(=O)O)CC1` (stereo unspecified): -9.23% (inactive). `CC(c1ccon1)N(C)C(=O)c1ccc(OC2CCN(C(=O)C3CC3)CC2)cc1` (stereo unspecified): the inhibition is 1.15% (inactive). Consider `CC(=O)c1ccc(N=c2scc(C)n2C(C)C)cc1`, for which the inhibition is 2.71% (inactive). Regarding `CCN(CC)c1ccc(C=NN2CCCCCC2)cc1`, the inhibition is 1.15% (inactive). As for `Clc1ccc(/C=N/N2CCCCC2)cc1`, the inhibition is 10.3% (inactive). The same measure for `COc1ccc(CNCC2COc3ccccc3O2)cc1` (stereo unspecified): -2.36% (inactive).

On to `O=C(CC1C[C@H](C(=O)N2CCCCC2)[C@@]2(CCc3ccccc3)c3[nH]c4ccccc4c3CCN2C1=O)NCCCn1ccnc1` (stereo partly specified), for which the inhibition was -10.1% (inactive). The same measure for `CCN1C(=C2C(=O)c3ccccc3C2=O)C=Cc2ccccc21`: -0.12% (inactive). The same measure for `CCN1C(=O)/C(=C2\SC(=S)N(NC(=O)c3ccccc3O)C2=O)c2ccccc21`: -6.27% (inactive); for `COCCN1C(=O)/C(=C2/C(=O)N(CC(=O)Nc3ccccc3Cl)c3ccccc32)SC1=S`: 1.06% (inactive); for `CCN1C(=O)/C(=C2\C=Cc3ccccc3N2CC)OC1=S`: 20.4% (inactive).

Take `CCN1/C(=C2/SC(=S)N(C)C2=O)C=Cc2cc(C)ccc21`: the inhibition is 9.87% (inactive). Take `CN1C(=O)/C(=C2/C=Cc3ccccc3N2CCCS(=O)(=O)O)SC1=S`: the inhibition was 8.55% (inactive).

On to `CCCN1/C(=C2/SC(=S)N(CC)C2=O)C=Cc2ccccc21`, for which the inhibition is -4.1% (inactive). Regarding `CCN1/C(=C2\OC(=S)N(C)C2=O)C=Cc2ccccc21`, the inhibition was 4.12% (inactive). `CC(SCc1ccccc1)C(=O)Nc1ccccc1F` (stereo unspecified): the inhibition was 4.17% (inactive).

On to `N#Cc1c(Sc2ncc(C(F)(F)F)cc2Cl)nsc1C/C=N\OCc1ccccc1Br`, for which the inhibition is -7.95% (inactive).

Values taken from PubChem BioAssay AID504329 (Southern Research Specialized Biocontainment Screening …, 2011).
